# Results reported in PubChem BioAssay (NCI).
# The panel holds about 79,000 compounds, 15% with a hit somewhere; the sample as a whole holds those more often. A number with no mark means an inactive call. Active and inactive are the calls of the source. Cut-off read from the data, not from the text of the source: active = growth inhibition above about 70%; inactive = the rest.
# Tests used:
# [1] = NCI Yeast Anticancer Drug Screen. Data for the rad52 strain (AID 147);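 note: 0% = growth of vehicle-treated control cultures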; conditions: S. cerevisiae rad52 mutant growth inhibition, active compounds read high
# Method in brief: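 Vehicle-treated cultures served as the reference for growth inhibition of compound-exposed yeast bearing a DNA repair mutation.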
# [2] = NCI Yeast Anticancer Drug Screen. Data for the wt1 strain (AID 149);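 note: 0% = growth of vehicle-treated wt1 cultures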; conditions: S. cerevisiae wt1 strain (SPY 50644) growth inhibition, active compounds read high
# Method in brief: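 wt1 strain grown with compound or vehicle; inhibition taken from the growth difference.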
# [3] = NCI Yeast Anticancer Drug Screen. Data for the rad50EPP+ strain (AID 151);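 note: 0% = growth of vehicle-treated control cultures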; conditions: S. cerevisiae rad50 mutant strain, active compounds read high
# Method in brief: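 In this screen, rad50EPP+ yeast were exposed to compounds. Growth inhibition was scored against vehicle-treated controls.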
# [4] = NCI Yeast Anticancer Drug Screen. Data for the rad50 strain (AID 155);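 note: 0% = growth of vehicle-only cultures of the same strain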; conditions: S. cerevisiae rad50 strain growth inhibition, active compounds read high
# Method in brief: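 DNA repair mutant yeast, compound exposure, growth read-out; inhibition is taken relative to vehicle.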
# [5] = NCI Yeast Anticancer Drug Screen. Data for the mec2-1 strain (AID 157); conditions: S. cerevisiae mec2-1 strain, active compounds read high
# Method in brief: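 Vehicle-treated cultures served as reference for growth inhibition of compound-exposed mec2-1 yeast.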
# [6] = NCI Yeast Anticancer Drug Screen. Data for the rad14 strain (AID 159);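 note: 0% = growth of vehicle-treated control cultures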; conditions: S. cerevisiae rad14 strain growth inhibition, active compounds read high
# Method in brief: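 DNA repair-defective yeast, compound-exposed; % growth inhibition derived by comparison with vehicle-treated controls.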
# [7] = NCI Yeast Anticancer Drug Screen. Data for the sgs1 mgt1 strain (AID 161);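 note: 0% = growth of cultures given vehicle only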; conditions: S. cerevisiae sgs1 mgt1 strain, active compounds read high
# Method in brief: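 Mutant yeast exposed to compound; growth scored against vehicle-only wells.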
# [8] = NCI Yeast Anticancer Drug Screen. Data for the CLN2oe strain (AID 163);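 note: 0% = growth of vehicle-only control cultures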; conditions: S. cerevisiae CLN2oe strain, active compounds read high
# Method in brief: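 Inhibition relative to vehicle-treated yeast is reported. Cells: strain with genetic alteration in cell-cycle control, grown with compound.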
# [9] = NCI Yeast Anticancer Drug Screen. Data for the cln2 rad14 strain (AID 165);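 note: 0% = growth equal to vehicle treated cultures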; conditions: S. cerevisiae cln2 rad14 strain, active compounds read high
# Method in brief: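 Each compound was tested on cln2 rad14 yeast. Inhibition of growth was calculated against vehicle-exposed controls.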
# [10] = NCI Yeast Anticancer Drug Screen. Data for the bub3 strain (AID 167); conditions: S. cerevisiae bub3 mutant strain, active compounds read high
# Method in brief: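 In this screen, a yeast mutant lacking normal mitotic checkpoint function is challenged with compound. Relative growth versus vehicle gives the inhibition value.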
# [11] = NCI Yeast Anticancer Drug Screen. Data for the wt2 strain (AID 169);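 note: 0% = growth of vehicle-treated yeast cultures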; conditions: S. cerevisiae wt2 strain growth inhibition, active compounds read high
# Method in brief: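 Inhibition of yeast growth was determined after compound treatment, normalised to controls receiving only vehicle.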
# [12] = NCI Yeast Anticancer Drug Screen. Data for the mlh1 rad18 strain (AID 175); conditions: S. cerevisiae mlh1 rad18 strain growth inhibition, active compounds read high
# Method in brief: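 Vehicle-treated cultures served as the reference for growth inhibition in a yeast strain carrying DNA damage repair alterations exposed to each compound.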
# [13] = NCI Yeast Anticancer Drug Screen. Data for the rad18 strain (AID 177); conditions: S. cerevisiae rad18 mutant growth inhibition, active compounds read high
# Method in brief: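 Test articles were incubated with altered yeast defective in DNA damage repair. Results are given as inhibition of growth versus vehicle.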
# [14] = NCI Yeast Anticancer Drug Screen. Data for the mgt1 strain (AID 153); conditions: S. cerevisiae mgt1 mutant growth inhibition, active compounds read high
# Method in brief: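 mgt1 strain exposed; growth vs vehicle control recorded as inhibition.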
# [15] = NCI Yeast Anticancer Drug Screen. Data for the mlh1 strain (AID 171);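 note: 0% = growth of vehicle-treated control cultures of the same strain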; conditions: S. cerevisiae mlh1 strain growth inhibition, active compounds read high
# Method in brief: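 Vehicle-normalised growth inhibition of a repair- or checkpoint-altered yeast strain following compound treatment.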
# [16] = NCI Yeast Anticancer Drug Screen. Data for the sgs1 strain (AID 173);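 note: 0% = growth of vehicle-only control cultures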; conditions: S. cerevisiae sgs1 mutant, active compounds read high
# Method in brief: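 Screen format: yeast with repair or checkpoint alterations, compound exposure, growth read relative to vehicle.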
# [17] = at 5.0 µM (retest, dose inferred, filed as 0.5)
# [18] = at 50.0 µM (retest, dose inferred, filed as 5.0)
smiles,measurement,setting,value
O=[N+]([O-])c1ccc(N/N=C/Cc2ccccc2)c([N+](=O)[O-])c1,growth inhibition,[1]; at 1.2 µM,-3%
same,growth inhibition,[1]; at 3.7 µM,-4%
same,growth inhibition,[1]; at 11.0 µM,-2%
same,growth inhibition,[1]; at 33.0 µM,2%
same,growth inhibition,[1]; at 100.0 µM,2%
same,growth inhibition,[2]; at 1.2 µM,-1%
same,growth inhibition,[2]; at 3.7 µM,-2%
same,growth inhibition,[2]; at 11.0 µM,-3%
same,growth inhibition,[2]; at 33.0 µM,-6%
same,growth inhibition,[2]; at 100.0 µM,-12%
same,growth inhibition,[3]; at 1.2 µM,-2%
same,growth inhibition,[3]; at 3.7 µM,10%
same,growth inhibition,[3]; at 11.0 µM,24%
same,growth inhibition,[3]; at 33.0 µM,46%
same,growth inhibition,[3]; at 100.0 µM,57%
same,growth inhibition,[4]; at 1.2 µM,0%
same,growth inhibition,[4]; at 3.7 µM,-2%
same,growth inhibition,[4]; [17],5%
same,growth inhibition,[4]; at 11.0 µM,4%
same,growth inhibition,[4]; at 33.0 µM,8%
same,growth inhibition,[4]; [18],20%
same,growth inhibition,[4]; at 50.0 µM,-3.75%
same,growth inhibition,[4]; at 100.0 µM,-2%
same,growth inhibition,[5]; at 1.2 µM,-4%
same,growth inhibition,[5]; at 3.7 µM,-1%
same,growth inhibition,[5]; [17],1%
same,growth inhibition,[5]; at 11.0 µM,2%
same,growth inhibition,[5]; at 33.0 µM,6%
same,growth inhibition,[5]; [18],12%
same,growth inhibition,[5]; at 50.0 µM,30.8%
same,growth inhibition,[5]; at 100.0 µM,4%
same,growth inhibition,[6]; at 1.2 µM,-5%
same,growth inhibition,[6]; at 3.7 µM,-2%
same,growth inhibition,[6]; at 11.0 µM,2%
same,growth inhibition,[6]; at 33.0 µM,7%
same,growth inhibition,[6]; at 100.0 µM,3%
same,growth inhibition,[7]; [17],3%
same,growth inhibition,[7]; [18],45%
same,growth inhibition,[7]; at 50.0 µM,25%
same,growth inhibition,[8]; at 1.2 µM,-3%
same,growth inhibition,[8]; at 3.7 µM,1%
same,growth inhibition,[8]; at 11.0 µM,4%
same,growth inhibition,[8]; at 33.0 µM,0%
same,growth inhibition,[8]; at 100.0 µM,-1%
same,growth inhibition,[9]; [17],7%
same,growth inhibition,[9]; [18],-3%
same,growth inhibition,[9]; at 50.0 µM,-7.05%
same,growth inhibition,[10]; at 1.2 µM,2%
same,growth inhibition,[10]; at 3.7 µM,2%
same,growth inhibition,[10]; [17],9%
same,growth inhibition,[10]; at 11.0 µM,12%
same,growth inhibition,[10]; at 33.0 µM,27%
same,growth inhibition,[10]; [18],74% (active)
same,growth inhibition,[10]; at 50.0 µM,67.2%
same,growth inhibition,[10]; at 100.0 µM,39%
same,growth inhibition,[11]; at 1.2 µM,4%
same,growth inhibition,[11]; at 3.7 µM,5%
same,growth inhibition,[11]; at 11.0 µM,5%
same,growth inhibition,[11]; at 33.0 µM,6%
same,growth inhibition,[11]; at 100.0 µM,5%
same,growth inhibition,[12]; [17],1%
same,growth inhibition,[12]; [18],29%
same,growth inhibition,[12]; at 50.0 µM,12.1%
same,growth inhibition,[13]; at 1.2 µM,-2%
same,growth inhibition,[13]; at 3.7 µM,3%
same,growth inhibition,[13]; at 11.0 µM,11%
same,growth inhibition,[13]; at 33.0 µM,17%
same,growth inhibition,[13]; at 100.0 µM,21%
COC1=C(OC)C(=O)C(Sc2ccc3ccccc3c2)=CC1=O,growth inhibition,[1]; at 1.2 µM,-19%
same,growth inhibition,[1]; at 3.7 µM,-19%
same,growth inhibition,[1]; at 11.0 µM,56%
same,growth inhibition,[1]; at 33.0 µM,93% (active)
same,growth inhibition,[1]; at 100.0 µM,92% (active)
same,growth inhibition,[2]; at 1.2 µM,-73%
same,growth inhibition,[2]; at 3.7 µM,-61%
same,growth inhibition,[2]; at 11.0 µM,-13%
same,growth inhibition,[2]; at 33.0 µM,94% (active)
same,growth inhibition,[2]; at 100.0 µM,92% (active)
same,growth inhibition,[14]; at 1.2 µM,-46%
same,growth inhibition,[14]; at 3.7 µM,-47%
same,growth inhibition,[14]; at 11.0 µM,8%
same,growth inhibition,[14]; at 33.0 µM,94% (active)
same,growth inhibition,[14]; at 100.0 µM,92% (active)
same,growth inhibition,[4]; at 1.2 µM,-15%
same,growth inhibition,[4]; at 3.7 µM,0%
same,growth inhibition,[4]; [17],17%
same,growth inhibition,[4]; at 11.0 µM,19%
same,growth inhibition,[4]; at 33.0 µM,92% (active)
same,growth inhibition,[4]; [18],97% (active)
same,growth inhibition,[4]; at 50.0 µM,89.4% (active)
same,growth inhibition,[4]; at 100.0 µM,83% (active)
same,growth inhibition,[5]; at 1.2 µM,-69%
same,growth inhibition,[5]; at 3.7 µM,-40%
same,growth inhibition,[5]; [17],29%
same,growth inhibition,[5]; at 11.0 µM,19%
same,growth inhibition,[5]; at 33.0 µM,95% (active)
same,growth inhibition,[5]; [18],98% (active)
same,growth inhibition,[5]; at 50.0 µM,93.3% (active)
same,growth inhibition,[5]; at 100.0 µM,89% (active)
same,growth inhibition,[6]; at 1.2 µM,-18%
same,growth inhibition,[6]; at 3.7 µM,-8%
same,growth inhibition,[6]; at 11.0 µM,64%
same,growth inhibition,[6]; at 33.0 µM,96% (active)
same,growth inhibition,[6]; at 100.0 µM,93% (active)
same,growth inhibition,[7]; [17],5%
same,growth inhibition,[7]; [18],80% (active)
same,growth inhibition,[7]; at 50.0 µM,91.8% (active)
same,growth inhibition,[9]; [17],4%
same,growth inhibition,[9]; [18],-12%
same,growth inhibition,[9]; at 50.0 µM,85.8% (active)
same,growth inhibition,[10]; at 1.2 µM,-11%
same,growth inhibition,[10]; at 3.7 µM,0%
same,growth inhibition,[10]; [17],3%
same,growth inhibition,[10]; at 11.0 µM,-3%
same,growth inhibition,[10]; at 33.0 µM,89% (active)
same,growth inhibition,[10]; [18],79% (active)
same,growth inhibition,[10]; at 50.0 µM,91.2% (active)
same,growth inhibition,[10]; at 100.0 µM,87% (active)
same,growth inhibition,[11]; at 1.2 µM,-35%
same,growth inhibition,[11]; at 3.7 µM,-43%
same,growth inhibition,[11]; at 11.0 µM,33%
same,growth inhibition,[11]; at 33.0 µM,96% (active)
same,growth inhibition,[11]; at 100.0 µM,94% (active)
same,growth inhibition,[15]; at 1.2 µM,-39%
same,growth inhibition,[15]; at 3.7 µM,-38%
same,growth inhibition,[15]; at 11.0 µM,25%
same,growth inhibition,[15]; at 33.0 µM,95% (active)
same,growth inhibition,[15]; at 100.0 µM,95% (active)
same,growth inhibition,[16]; at 1.2 µM,-25%
same,growth inhibition,[16]; at 3.7 µM,-17%
same,growth inhibition,[16]; at 11.0 µM,23%
same,growth inhibition,[16]; at 33.0 µM,93% (active)
same,growth inhibition,[16]; at 100.0 µM,93% (active)
same,growth inhibition,[12]; [17],47%
same,growth inhibition,[12]; [18],96% (active)
same,growth inhibition,[12]; at 50.0 µM,89.6% (active)
same,growth inhibition,[13]; at 1.2 µM,-36%
same,growth inhibition,[13]; at 3.7 µM,-25%
same,growth inhibition,[13]; at 11.0 µM,58%
same,growth inhibition,[13]; at 33.0 µM,92% (active)
same,growth inhibition,[13]; at 100.0 µM,87% (active)
